# Measurements published in PubChem BioAssay (EPA / NIEHS).
# Activity calls are given as the source filed them. How the source made its calls: active means hit-call score of the fitted dose curve at least 0.9, where 1 is the maximum; inactive means score below 0.9.
# Assays:
# [1] = biological target: CCAAT/enhancer-binding protein beta (Homo sapiens) (UniProt P17676); assay: ATG_C_EBP_CIS: Attagene CIS-FACTORIAL HepG2 Assay for human CCAAT/Enhancer Binding Protein (C/EBP) beta (AID 2282927); conditions: HepG2 Attagene cis-factorial transcription factor reporter; actives raise or lower the signal
# Outline: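 Endogenous C/EBPb-driven reporter transcripts measured in transfected human HepG2 cells at 24 h via RT-PCR and capillary electrophoresis of labelled fragments. Activity fitted in both directions relative to DMSO baseline.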
# [2] = ATG_CMV_CIS: Attagene CIS-FACTORIAL HepG2 Assay for human CMV (Internal Marker) (AID 2282928); conditions: HepG2 CMV promoter reporter, transcription factor profiling; actives raise or lower the signal;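 further: endpoint acts as a background internal control marker rather than a target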
# Outline: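 Cell system: HepG2, transiently transfected multiple reporter units under cis promoters. Exposure: 24 h. Detection: RT-PCR, FAM labeling, HpaI digestion, capillary electrophoresis. Analysis: bidirectional, DMSO baseline.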
# [3] = ATG_DR4_LXR_CIS: Attagene CIS-FACTORIAL HepG2 Assay for human Liver X Receptor (LXR), DR4 submotif (AID 2282929); conditions: HepG2 Attagene DR4 cis-reporter, mRNA transcription; actives raise or lower the signal
# Outline: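 Endogenous factor activity at a DR4 cis-element is read as reporter mRNA in transiently transfected HepG2 cells. Exposure lasts 24 h; transcripts are amplified, fluorescently labelled and sized by capillary electrophoresis, with DMSO as baseline.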
# [4] = biological target: Aryl hydrocarbon receptor (Homo sapiens) (UniProt P35869); assay: ATG_Ahr_CIS: Attagene CIS-FACTORIAL HepG2 Assay for human Aryl Hydrocarbon Receptor (Ahr) (AID 2282930); conditions: HepG2 AhR cis-factorial reporter transcription; actives raise or lower the signal
# Outline: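 Reporter mRNA levels, quantified by RT-PCR and fluorescent capillary electrophoresis, reflect endogenous AhR transcriptional activity in HepG2 cells carrying transfected cis-promoter reporter constructs. Readout at 24 h post-dose; gain or loss fitted against DMSO baseline.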
# [5] = ATG_AP_1_CIS: Attagene CIS-FACTORIAL HepG2 Assay for human Activator Protein 1 (AP-1) (AID 2282931); conditions: HepG2 Attagene cis-factorial AP-1 reporter mRNA; actives raise or lower the signal
# Outline: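 Fluorescence of labelled PCR fragments separated by capillary electrophoresis gives reporter mRNA levels. HepG2 with transfected cis-regulated reporter units, 24 h exposure; DMSO serves as baseline for bidirectional curve fits.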
# [6] = ATG_AP_2_CIS: Attagene CIS-FACTORIAL HepG2 Assay for human Activator Protein 2 (AP-2) (AID 2282932); conditions: HepG2 AP-2 cis-reporter, Attagene transcription factor profiling; actives raise or lower the signal
# Outline: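 HepG2, transient MRTU transfection, cis-regulated reporters; 24 h compound exposure; RNA isolated, RT-PCR, 6-FAM labelling, HpaI digest, CE fluorescence. DMSO = negative control/baseline, bidirectional fit.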
# [7] = ATG_BRE_CIS: Attagene CIS-FACTORIAL HepG2 Assay for human Bone Morphogenetic Protein (BMP) Response Element (BRE) (AID 2282933); conditions: HepG2 BMP response element reporter, Attagene transcription factor profiling; actives raise or lower the signal
# Outline: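 Endogenous transcription factor activity read in transiently transfected HepG2 cells after 24 h chemical exposure. Bidirectional curve fitting against DMSO; readout is reporter transcript level by RT-PCR with capillary electrophoresis of labelled products.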
# [8] = biological target: Transcription factor E2F1 (Homo sapiens) (UniProt Q01094); assay: ATG_E2F_CIS: Attagene CIS-FACTORIAL HepG2 Assay for human E2F Transcription Factor 1 (AID 2282935); conditions: HepG2 Attagene cis-reporter, E2F reporter RNA transcripts; actives raise or lower the signal
# Outline: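 Cis-element reporter mRNA induction in transiently transfected HepG2, 24 h exposure. Activity fitted in both directions relative to DMSO negative control.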
# [9] = ATG_E_Box_CIS: Attagene CIS-FACTORIAL HepG2 Assay for human Enhancer Box (E-box) (AID 2282936); conditions: HepG2 E-box cis-reporter transcription, actives raise or lower the signal
# Outline: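 Cells: HepG2 (human liver), transient MRTU transfection. Exposure 24 h. RNA → oligo(dT) RT → PCR → 6-FAM label → HpaI → CE. Activity fitted both directions relative to DMSO.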
# [10] = ATG_M_61_CIS: Attagene CIS-FACTORIAL HepG2 Assay for M61 Transcription Factor (Internal Marker) (AID 2282937); conditions: HepG2 Attagene CIS-FACTORIAL M61 internal marker reporter; actives raise or lower the signal
# Outline: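 This endpoint serves as an internal background control within a multiplexed HepG2 cis-reporter panel. Cells are exposed for 24 h; reporter mRNA is amplified, fluorescently labelled and sized by capillary electrophoresis, with DMSO as negative control.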
# [11] = ATG_EGR_CIS: Attagene CIS-FACTORIAL HepG2 Assay for human Early Growth Response 1 (EGR1) (AID 2282938); conditions: HepG2 Attagene CIS-FACTORIAL EGR reporter mRNA; actives raise or lower the signal
# Outline: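 HepG2, transient MRTU transfection (cis promoters), 24 h compound. RNA → RT (oligo-dT) → PCR → 6-FAM labelling → HpaI cut → CE fluorescence. Bidirectional fit, DMSO baseline.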
# [12] = ATG_M_19_CIS: Attagene CIS-FACTORIAL HepG2 Assay for M19 Transcription Factor (Internal Marker) (AID 2282939); conditions: HepG2 Attagene CIS-FACTORIAL M19 internal marker reporter; actives raise or lower the signal
# Outline: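 Internal marker readout, fitted in both directions against DMSO, from HepG2 cells carrying transfected cis-element reporter constructs; RT-PCR and capillary electrophoresis of reporter mRNA after 24 h exposure.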
# [13] = ATG_ERE_CIS: Attagene CIS-FACTORIAL HepG2 Assay for Estrogen Response Element (ERE) (AID 2282940); conditions: HepG2 ERE cis-reporter, Attagene RNA transcript; actives raise or lower the signal
# Outline: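 After 24 h compound treatment, RNA from transfected HepG2 cells was reverse-transcribed, reporter cDNA PCR-amplified, FAM-labelled, HpaI-cut and resolved by capillary electrophoresis. ERE-driven cis reporter transcripts reflect endogenous factors; gain or loss scored against DMSO.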
# [14] = ATG_Ets_CIS: Attagene CIS-FACTORIAL HepG2 Assay for human Erythroblast Transformation Specific (ETS) (AID 2282941); conditions: HepG2 ETS cis-reporter transcription, actives raise or lower the signal
# Outline: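 After transient cis-reporter transfection, HepG2 cells receive test chemical for 24 h. Reporter mRNA levels, measured by RT-PCR and capillary electrophoresis fluorescence, are analysed bidirectionally relative to the DMSO baseline.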
# [15] = biological target: Hepatocyte nuclear factor 3-beta (Homo sapiens) (UniProt Q9Y261); assay: ATG_FoxA2_CIS: Attagene CIS-FACTORIAL HepG2 Assay for human Forkhead box A2 (FOXA2) (AID 2282942); conditions: HepG2 cis-reporter transcription factor activity, 24 h; actives raise or lower the signal
# Outline: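 Cells: HepG2, transient multiplex reporter transfection. Exposure 24 h. Detection: reporter-specific RT-PCR, fluorescent labelling, restriction digest, capillary electrophoresis. Analysis: bidirectional curve fit, DMSO as negative control.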
# [16] = ATG_FoxO_CIS: Attagene CIS-FACTORIAL HepG2 Assay for human Forkhead box O (FoxO) (AID 2282943); conditions: HepG2 Attagene cis-reporter, FoxO element, mRNA; actives raise or lower the signal
# Outline: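 Endogenous transcription factor activity read from multiplexed cis-promoter reporter transcripts in transiently transfected HepG2, 24 h after dosing. Reporter RNA measured via RT-PCR plus capillary electrophoresis of FAM-labeled products; gain or loss relative to DMSO.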
# [17] = ATG_GATA_CIS: Attagene CIS-FACTORIAL HepG2 Assay for human GATA Binding Protein (AID 2282944); conditions: HepG2 GATA cis-element reporter, Attagene multiplex mRNA; actives raise or lower the signal
# Outline: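 Reporter transcripts from a GATA cis-regulated unit, among multiplexed reporters in transfected HepG2 cells, were measured by RT-PCR with capillary electrophoresis after 24 h dosing. Induction or loss scored relative to DMSO.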
# [18] = ATG_GLI_CIS: Attagene CIS-FACTORIAL HepG2 Assay for human Zinc Finger Protein GLI1 (AID 2282945); conditions: HepG2, Attagene cis-factorial reporter mRNA, GLI element; actives raise or lower the signal
# Outline: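 Bidirectional curve fits relative to DMSO, using reporter mRNA levels from RT-PCR plus capillary electrophoresis. Cells were HepG2 transiently carrying cis-regulated reporter constructs, harvested 24 h after dosing.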
# [19] = biological target: Bile acid receptor (Homo sapiens) (UniProt Q96RI1); assay: ATG_IR1_CIS: Attagene CIS-FACTORIAL HepG2 Assay for human Nuclear Receptor Subfamily 1 Group H Member 4 (NR1H4), IR1 submotif (AID 2282946); conditions: IR1 reporter transcription, actives raise or lower the signal
# Outline: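 Cells (human HepG2) carry transiently transfected cis-promoter reporter transcription units. Compounds are incubated 24 h, total RNA is reverse-transcribed and amplified, and labelled fragments are resolved by capillary electrophoresis. Curves use DMSO as baseline.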
# [20] = biological target: Retinoic acid receptor alpha (Homo sapiens) (UniProt P10276); assay: ATG_DR5_RAR_CIS: Attagene CIS-FACTORIAL HepG2 Assay for human Retinoic Acid Receptor Alpha (RARE), DR5 submotif (AID 2282934); conditions: HepG2 Attagene cis-factorial RARE DR5 reporter, mRNA; actives raise or lower the signal;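 on AC50: reporter responds to endogenous RAR alpha beta and gamma in HepG2 not RARA alone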
# Outline: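 Reporter transcripts from a DR5-regulated unit, measured via RT-PCR plus capillary electrophoresis, reflect endogenous RAR activity in transiently transfected human HepG2 liver cells. Exposure lasted 24 h; gain or loss of signal scored against DMSO.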
# Bile acid receptor (Homo sapiens), sequence (Q96RI1 whole entry, looked up, the tested form may be a part): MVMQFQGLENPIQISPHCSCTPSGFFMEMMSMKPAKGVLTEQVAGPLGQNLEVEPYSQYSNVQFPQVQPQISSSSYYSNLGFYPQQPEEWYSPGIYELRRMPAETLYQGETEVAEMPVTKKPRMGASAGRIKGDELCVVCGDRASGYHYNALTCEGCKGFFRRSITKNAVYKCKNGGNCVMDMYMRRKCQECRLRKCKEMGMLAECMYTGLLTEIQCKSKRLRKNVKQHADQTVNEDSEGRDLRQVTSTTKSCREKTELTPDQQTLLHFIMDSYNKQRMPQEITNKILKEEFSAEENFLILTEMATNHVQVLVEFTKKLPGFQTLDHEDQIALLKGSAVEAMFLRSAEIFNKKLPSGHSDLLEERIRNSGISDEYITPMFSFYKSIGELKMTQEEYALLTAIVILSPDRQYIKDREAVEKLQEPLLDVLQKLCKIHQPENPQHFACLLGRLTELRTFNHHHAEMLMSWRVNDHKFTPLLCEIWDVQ
# CCAAT/enhancer-binding protein beta (Homo sapiens), sequence (P17676 whole entry, looked up, the tested form may be a part): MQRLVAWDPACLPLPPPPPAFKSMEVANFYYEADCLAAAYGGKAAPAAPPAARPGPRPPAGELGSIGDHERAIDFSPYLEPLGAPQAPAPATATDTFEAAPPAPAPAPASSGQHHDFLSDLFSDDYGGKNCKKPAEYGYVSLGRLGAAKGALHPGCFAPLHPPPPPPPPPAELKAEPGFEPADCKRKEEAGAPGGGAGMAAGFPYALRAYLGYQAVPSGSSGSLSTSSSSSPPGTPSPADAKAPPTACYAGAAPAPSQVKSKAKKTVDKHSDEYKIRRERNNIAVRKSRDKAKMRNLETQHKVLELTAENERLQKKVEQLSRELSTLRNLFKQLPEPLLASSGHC
# Transcription factor E2F1 (Homo sapiens), sequence (Q01094 whole entry, looked up): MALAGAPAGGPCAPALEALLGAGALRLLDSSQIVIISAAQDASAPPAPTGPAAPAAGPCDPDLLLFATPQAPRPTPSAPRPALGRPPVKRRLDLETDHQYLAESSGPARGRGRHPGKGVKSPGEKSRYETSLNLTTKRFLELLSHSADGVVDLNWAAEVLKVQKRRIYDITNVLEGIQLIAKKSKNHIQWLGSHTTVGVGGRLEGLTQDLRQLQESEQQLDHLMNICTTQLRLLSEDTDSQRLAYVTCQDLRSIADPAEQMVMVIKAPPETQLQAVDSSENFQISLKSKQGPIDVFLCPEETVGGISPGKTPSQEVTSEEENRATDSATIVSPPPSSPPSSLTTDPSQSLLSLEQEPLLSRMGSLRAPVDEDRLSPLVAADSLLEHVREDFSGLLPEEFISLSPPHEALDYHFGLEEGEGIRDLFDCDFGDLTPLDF
# Aryl hydrocarbon receptor (Homo sapiens), sequence (P35869 whole entry, looked up): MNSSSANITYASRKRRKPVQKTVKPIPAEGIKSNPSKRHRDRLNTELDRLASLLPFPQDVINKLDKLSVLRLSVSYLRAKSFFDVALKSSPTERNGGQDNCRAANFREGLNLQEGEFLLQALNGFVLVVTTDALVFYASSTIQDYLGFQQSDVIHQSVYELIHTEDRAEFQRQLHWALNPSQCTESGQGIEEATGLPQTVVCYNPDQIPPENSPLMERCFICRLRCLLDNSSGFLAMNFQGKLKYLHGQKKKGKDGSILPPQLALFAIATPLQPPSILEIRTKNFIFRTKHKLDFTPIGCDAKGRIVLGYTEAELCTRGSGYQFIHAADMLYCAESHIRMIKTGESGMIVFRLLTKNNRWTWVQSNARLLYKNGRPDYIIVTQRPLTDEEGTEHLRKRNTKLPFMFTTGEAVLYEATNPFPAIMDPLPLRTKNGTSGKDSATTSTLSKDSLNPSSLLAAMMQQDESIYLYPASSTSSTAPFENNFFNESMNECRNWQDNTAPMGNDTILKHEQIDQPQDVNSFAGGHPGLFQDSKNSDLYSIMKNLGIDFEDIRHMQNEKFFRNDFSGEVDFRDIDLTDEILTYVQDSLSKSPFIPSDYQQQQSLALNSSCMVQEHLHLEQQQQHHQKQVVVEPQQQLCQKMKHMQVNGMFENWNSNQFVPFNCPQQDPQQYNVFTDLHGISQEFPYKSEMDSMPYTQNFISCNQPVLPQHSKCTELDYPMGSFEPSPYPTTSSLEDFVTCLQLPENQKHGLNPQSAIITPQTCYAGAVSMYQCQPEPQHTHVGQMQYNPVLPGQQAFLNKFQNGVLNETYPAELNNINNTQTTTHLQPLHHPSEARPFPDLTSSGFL
# Retinoic acid receptor alpha (Homo sapiens), sequence (P10276 whole entry, looked up): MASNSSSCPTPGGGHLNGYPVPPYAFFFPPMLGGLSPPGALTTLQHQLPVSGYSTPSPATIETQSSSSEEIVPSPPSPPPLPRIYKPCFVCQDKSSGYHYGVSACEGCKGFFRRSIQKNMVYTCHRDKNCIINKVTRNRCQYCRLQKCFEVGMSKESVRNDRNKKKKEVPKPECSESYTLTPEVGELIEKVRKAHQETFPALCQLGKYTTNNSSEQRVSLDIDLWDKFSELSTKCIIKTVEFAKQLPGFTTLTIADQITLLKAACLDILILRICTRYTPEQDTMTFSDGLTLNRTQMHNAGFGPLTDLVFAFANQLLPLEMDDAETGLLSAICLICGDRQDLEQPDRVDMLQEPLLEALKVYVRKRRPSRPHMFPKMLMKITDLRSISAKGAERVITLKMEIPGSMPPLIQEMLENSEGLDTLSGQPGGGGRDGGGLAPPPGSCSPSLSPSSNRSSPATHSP
# Hepatocyte nuclear factor 3-beta (Homo sapiens), sequence (Q9Y261 whole entry, looked up): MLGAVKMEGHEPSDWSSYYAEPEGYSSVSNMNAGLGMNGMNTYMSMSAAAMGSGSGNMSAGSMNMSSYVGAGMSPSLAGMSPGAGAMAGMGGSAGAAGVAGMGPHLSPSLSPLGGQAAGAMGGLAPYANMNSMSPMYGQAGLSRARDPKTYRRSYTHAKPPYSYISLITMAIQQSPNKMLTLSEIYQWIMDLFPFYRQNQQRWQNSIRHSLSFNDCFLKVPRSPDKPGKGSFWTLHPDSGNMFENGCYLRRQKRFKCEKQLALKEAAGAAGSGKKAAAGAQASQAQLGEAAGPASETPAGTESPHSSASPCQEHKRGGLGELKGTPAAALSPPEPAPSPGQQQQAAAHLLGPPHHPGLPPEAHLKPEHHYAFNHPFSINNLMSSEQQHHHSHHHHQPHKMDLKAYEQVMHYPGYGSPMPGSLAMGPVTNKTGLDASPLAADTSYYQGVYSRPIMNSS
structure (smiles),measurement,setting,value
COP(=O)(OC)OC,outcome,[1],inactive
same,outcome,[2],inactive
same,outcome,[3],inactive
same,outcome,[4],inactive
same,outcome,[5],inactive
same,outcome,[6],inactive
same,outcome,[7],inactive
same,outcome,[8],inactive
same,outcome,[9],inactive
same,outcome,[10],inactive
same,outcome,[11],inactive
same,outcome,[12],inactive
same,outcome,[13],inactive
same,outcome,[14],inactive
same,outcome,[15],inactive
same,outcome,[16],inactive
same,outcome,[17],inactive
same,outcome,[18],inactive
same,outcome,[19],inactive
Cc1cc(Cl)ccc1O[C@H](C)C(=O)O,outcome,[1],inactive
same,outcome,[2],inactive
same,outcome,[3],inactive
same,outcome,[4],inactive
same,outcome,[5],inactive
same,outcome,[6],inactive
same,outcome,[7],inactive
same,outcome,[20],inactive
same,outcome,[8],inactive
same,outcome,[9],inactive
same,outcome,[10],inactive
same,outcome,[11],inactive
same,outcome,[16],inactive
same,outcome,[17],inactive
same,outcome,[18],inactive
C=C(C)C#N,outcome,[1],inactive
same,outcome,[2],inactive
same,outcome,[3],inactive
same,outcome,[4],inactive
same,outcome,[5],inactive
same,outcome,[6],inactive
same,outcome,[7],inactive
same,outcome,[20],inactive
same,outcome,[8],inactive
same,outcome,[9],inactive
same,outcome,[10],inactive
same,outcome,[11],inactive
same,outcome,[13],inactive
same,outcome,[15],inactive
same,outcome,[16],inactive
same,outcome,[18],inactive
same,outcome,[19],inactive
Clc1ccc(C2(Cn3cncn3)CC(Br)CO2)c(Cl)c1 (centres undefined),outcome,[1],inactive
same,AC50,[2],99.5 µM (active)
same,AC50,[3],68.1 µM (active)
same,AC50,[4],27.6 µM (active)
same,AC50,[5],35.5 µM (active)
same,outcome,[6],inactive
same,AC50,[7],99.5 µM (active)
same,outcome,[8],inactive
same,outcome,[9],inactive
same,outcome,[10],inactive
same,outcome,[11],inactive
same,outcome,[12],inactive
same,AC50,[13],2.54 µM (active)
same,outcome,[14],inactive
same,outcome,[15],inactive
same,outcome,[16],inactive
same,outcome,[17],inactive
same,outcome,[18],inactive
same,outcome,[19],inactive
CCOC(=O)CP(=O)(OCC)OCC,outcome,[1],inactive
same,outcome,[2],inactive
same,outcome,[3],inactive
same,outcome,[4],inactive
same,outcome,[5],inactive
same,outcome,[6],inactive
same,outcome,[7],inactive
same,outcome,[8],inactive
same,outcome,[9],inactive
same,outcome,[10],inactive
same,outcome,[11],inactive
same,outcome,[12],inactive
same,outcome,[13],inactive
same,outcome,[14],inactive
same,outcome,[15],inactive
same,outcome,[16],inactive
same,outcome,[17],inactive
same,outcome,[18],inactive
same,outcome,[19],inactive
COc1ccc(OC)c(C=O)c1,outcome,[1],inactive
same,outcome,[2],inactive
same,outcome,[3],inactive
same,outcome,[4],inactive
same,outcome,[5],inactive
same,outcome,[6],inactive
same,outcome,[7],inactive
same,outcome,[8],inactive
same,outcome,[9],inactive
same,outcome,[10],inactive
same,outcome,[11],inactive
same,outcome,[12],inactive
same,outcome,[13],inactive
same,outcome,[14],inactive
same,outcome,[15],inactive
same,outcome,[16],inactive
same,outcome,[17],inactive
same,outcome,[18],inactive
same,outcome,[19],inactive
CCCCCCCCSC(=O)Oc1cc(Cl)nnc1-c1ccccc1,outcome,[1],inactive
same,AC50,[2],171 µM (active)
same,AC50,[3],159 µM (active)
same,outcome,[4],inactive
same,AC50,[5],122 µM (active)
same,outcome,[6],inactive
same,outcome,[7],inactive
same,AC50,[20],100 µM (active)
same,outcome,[8],inactive
same,outcome,[9],inactive
same,outcome,[10],inactive
same,outcome,[11],inactive
same,outcome,[13],inactive
same,AC50,[14],162 µM (active)
same,AC50,[16],141 µM (active)
same,outcome,[18],inactive
